Records with an inconclusive call do not appear. The source made the active and inactive calls. Calls follow the shape of the dose curve; as a rule, active = well fitted cell-killing curve with a large enough effect; inconclusive = small, poorly fitted or top-dose-only effect, or effect the other way; inactive = no such curve, though single readings can be large or run the other way.
Assay: Viability qHTS for spleen associated tyrosine kinase inhibitor (SYKi) drug resistant MV4-11 cells (AID 1963824); also: nearly all actives have a fitted effect of over 35% in size
Details: SYKi-resistant MV4-11 viability, CellTiter-Glo, 72 h; series mostly up to 45 µM; viability, % of control: at the top concentration
Summary of the method: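 SYK inhibitor-resistant MV4-11 AML cells, 500 per well, added to predispensed compounds and incubated 72 hr at 37 C, 5% CO2. Viability measured by CellTiter-Glo luminescence after 10 min at room temperature.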
For `C=C1C(=O)O[C@@H]2CC(C)=C([C@@H](C)CCCO)[C@@H](OC(=O)C(C)C)[C@H]12`, the Potency was 4.04 µM (active). In the case of `CC(=O)OC1C(OC(=O)c2ccccc2)C2C(C)(C)CCC(OC(C)=O)C2(C)C23CCC(C)(C2)C(=O)CC13` (stereo unspecified), the Potency was 10 µM (active). With `C[C@@H]1C[C@@H](O)[C@@]23CO[C@]2(CO)CCC[C@@H]3[C@@]12C[C@@H](c1ccoc1)OC2=O` the “viability, % of control” value was 88.1% (inactive). With `CCCCC/C=C\C/C=C\CCCCCCCC(=O)NC(C)c1ccccc1` (stereo unspecified) the Potency was 7.5 µM (active). For `COC1CC(=O)C23C(=O)NC(CC(C)C)C2C(C)C(C)=CC3/C=C(\C)CCC1O` (stereo unspecified), the Potency was 7.96 µM (active). In the case of `N#Cc1cnc2cnc(NCc3cccnc3)cc2c1Nc1ccc(F)c(Cl)c1`, the Potency was 3.66 µM (active).

Source: PubChem BioAssay (NCATS)
Potency is read from the fitted curve at half-maximal effect.
